# Unmarked numbers belong to inactive results. Results filed as inconclusive are left out. Active and inactive are the calls of the source. Unless noted, the call rests on the fitted dose curve; in most records, active means well fitted curve in either direction with a large enough effect (not every such curve was filed as active); inconclusive means small, poorly fitted or top-dose-only effect, or another doubt; inactive means flat fitted curve, though single readings scatter.
# Assays:
# [1] = NFAT Signaling Pathway (AID 444); conditions: Jurkat NFAT-bla M1, carbachol, beta-lactamase ratio, 5 h; at 17.2 µM (top of the series) unless noted;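 further: carbachol stimulus at about its EC50 of 1 µM final; on the % scale 0 is the no-effect control and ±100 the full control effect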
# Method in brief: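 Jurkat cells with NFAT-driven β-lactamase reporter and co-expressed M1 receptor, stimulated with carbachol (final 1 uM, ~EC50), compound titration, 5 h at 37 °C. CCF4 loaded 1 h at RT; 460/530 nm ratio gave %activity and AC50.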
# [2] = Stat Signaling Pathway (AID 446); conditions: ME-180 SIE beta-lactamase reporter, IL-6 stimulated, 5 h; at 17.2 µM (top of the series) unless noted;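 further: ME-180 cervical cancer cells given 40 pM IL-6 alongside compound; SIE-controlled beta-lactamase reporter measured as 460/530 nm FRET emission ratio; on the % scale 0 is the no-effect control and ±100 the full control effect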
# Method in brief: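 Reporter line: ME-180 cervical carcinoma, SIE-beta-lactamase. Treatment: compound with 40 pM IL-6, 5 hrs, 37 C, in low-serum OPTI-MEM with 10 mM HEPES pH 7.3. Detection: 460/530 nm fluorescence.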
# [3] = target: Glucocorticoid receptor (Homo sapiens) (UniProt P04150); assay: GR-GFP Redistribution (AID 450;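 active means compounds whose dose series gives a full or clear partial fitted curve of increased nuclear translocation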; further: potency means the concentration at half of the fitted maximal effect)
# Sequence of Glucocorticoid receptor (Homo sapiens) (P04150 whole entry, looked up, the tested form may be a part): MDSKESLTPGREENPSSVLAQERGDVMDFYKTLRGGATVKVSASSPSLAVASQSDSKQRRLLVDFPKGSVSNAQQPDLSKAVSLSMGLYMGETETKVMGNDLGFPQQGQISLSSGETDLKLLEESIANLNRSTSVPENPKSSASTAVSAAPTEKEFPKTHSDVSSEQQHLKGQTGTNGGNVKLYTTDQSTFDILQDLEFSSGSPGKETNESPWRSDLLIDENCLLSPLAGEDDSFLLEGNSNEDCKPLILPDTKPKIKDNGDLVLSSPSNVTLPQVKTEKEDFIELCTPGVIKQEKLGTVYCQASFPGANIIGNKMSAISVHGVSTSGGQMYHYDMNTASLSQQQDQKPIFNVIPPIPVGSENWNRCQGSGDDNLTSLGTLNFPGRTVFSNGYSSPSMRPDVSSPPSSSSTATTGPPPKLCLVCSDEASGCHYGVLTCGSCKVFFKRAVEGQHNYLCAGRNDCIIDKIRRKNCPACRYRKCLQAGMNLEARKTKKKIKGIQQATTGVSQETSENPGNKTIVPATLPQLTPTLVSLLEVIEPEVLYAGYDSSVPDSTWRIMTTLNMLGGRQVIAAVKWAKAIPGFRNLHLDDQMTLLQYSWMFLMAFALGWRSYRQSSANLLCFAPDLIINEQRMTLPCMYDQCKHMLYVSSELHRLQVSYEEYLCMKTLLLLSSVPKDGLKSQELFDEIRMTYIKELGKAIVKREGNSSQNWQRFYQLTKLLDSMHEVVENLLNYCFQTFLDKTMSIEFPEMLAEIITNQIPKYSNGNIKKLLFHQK
# [4] = target: Glucocorticoid receptor (Homo sapiens) (UniProt P04150); assay: GR-EFC Redistribution (AID 451; calls by dose curve; further: potency means the concentration at half of the fitted maximal effect); conditions: CHO-K1 GR-EFC translocation, beta-gal luminescence, 2 h
# Method in brief: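 CHO-K1 cells expressing nuclear EA and GR-ED fragments of b-gal; compounds titrated up to 46 uM final, 2 h at 37 C. GR nuclear translocation read as complemented b-gal luminescence after 1 h RT detection.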
# [5] = target: Mitogen-activated protein kinase 10 (Mus musculus) (UniProt Q61831); assay: JNK3 AlphaScreen Assay (AID 530);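 further: kinase came from lysate of stimulated human HepG2 cells; signal reports phosphorylation of biotinylated GST-cJun 1-79 at Ser73 with 10 µM ATP; on the % scale 0 is the no-effect control and ±100 the full control effect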
# Method in brief: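 Pre-activated (IL-1β/TNFα) JNK3 in HepG2 lysates phosphorylates biotin-GST-cJun(1-79), 10 uM ATP; anti-phospho-cJun(Ser73) AlphaScreen read at room temperature, pH 7.6 Tris buffer. Compounds pre-incubated 15 min as titrations.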
# [6] = target: Guanine nucleotide-binding protein G(i) subunit alpha-1 (Homo sapiens) (UniProt P63096); assay: qHTS Assay for Inhibitors of RGS12 GoLoco Motif Activity (Green Fluorophore) (AID 879; active means well fitted curve in the direction sought with a large enough effect; an effect the other way counts as inactive or inconclusive;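 further: 0% = labeled peptide with Gαi1 and full inhibition = labeled peptide alone without protein; negative values mean loss of peptide binding seen as reduced polarization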)
# Sequence of Guanine nucleotide-binding protein G(i) subunit alpha-1 (Homo sapiens) (P63096 whole entry, looked up): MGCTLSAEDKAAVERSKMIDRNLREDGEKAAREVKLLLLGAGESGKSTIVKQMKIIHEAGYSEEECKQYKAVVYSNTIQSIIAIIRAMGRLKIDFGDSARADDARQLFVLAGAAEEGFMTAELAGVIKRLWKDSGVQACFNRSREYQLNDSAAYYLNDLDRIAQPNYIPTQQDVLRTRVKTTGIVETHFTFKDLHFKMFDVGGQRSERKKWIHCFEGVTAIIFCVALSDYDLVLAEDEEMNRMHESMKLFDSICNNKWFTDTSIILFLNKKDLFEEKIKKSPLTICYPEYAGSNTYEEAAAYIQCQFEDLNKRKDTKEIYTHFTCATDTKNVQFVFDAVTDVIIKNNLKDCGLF
# Method in brief: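 Fluorescence polarization assay: 50 nM Gαi1 with 10 nM FITC-labeled RGS12 GoLoco peptide in 10 mM Tris pH 7.5, 150 mM NaCl, 0.1 mM GDP, 0.05% NP40, 10 min at room temperature with compound.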
# [7] = qHTS Assay for Identification of Small Molecule Antagonists for NFkB Signaling Pathway (AID 895; active means well fitted inhibition curve with a large enough effect in the signal ratio, with a control signal flat, not every such curve was filed as active; the % refers to the signal ratio; further: on the % scale 0 is the no-effect control and ±100 the full control effect)
# Method in brief: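 ME-180 NFkB-bla cells (beta-lactamase under NFkB response element), plated overnight, treated with compound then 10 pM TNF alpha (about EC50) for 5 hrs at 37 C. LiveBLAzer FRET read at 460/530 nm emission, 405 nm excitation.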
# [8] = qHTS Assay for Identification of Small Molecule Antagonists for Thrombopoietin (TPO) Signaling Pathway (AID 918; active means well fitted curve in the direction sought with a large enough effect; an effect the other way counts as inactive or inconclusive; further: potency means the concentration at half of the fitted maximal effect; nearly all actives have a fitted effect of over 60% in size); conditions: TPO-dependent cell signaling reporter, antagonist mode
# Method in brief: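 Ba/F3 (murine, hTPO-R, GPIIb-luc reporter); overnight IL-3 withdrawal; cpd + TPO 26 pM final (EC50); 24 h 37 C/5% CO2; Steadylite luminescence after 10 min RT.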
# [9] = target: Muscarinic acetylcholine receptor M1 (Rattus norvegicus) (UniProt P08482); assay: qHTS Assay for Antagonists of Acetylcholine Muscarinic M1 Receptor: Kinetic Measurement of Intracellular Calcium Response (AID 943; active means well fitted curve in the direction sought with a large enough effect; an effect the other way counts as inactive or inconclusive;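 further: Fluo-4 calcium signal as peak divided by basal fluorescence over 4 min; nearly all actives have a fitted effect of over 75% in size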)
# Sequence of Muscarinic acetylcholine receptor M1 (Rattus norvegicus) (P08482 whole entry, looked up): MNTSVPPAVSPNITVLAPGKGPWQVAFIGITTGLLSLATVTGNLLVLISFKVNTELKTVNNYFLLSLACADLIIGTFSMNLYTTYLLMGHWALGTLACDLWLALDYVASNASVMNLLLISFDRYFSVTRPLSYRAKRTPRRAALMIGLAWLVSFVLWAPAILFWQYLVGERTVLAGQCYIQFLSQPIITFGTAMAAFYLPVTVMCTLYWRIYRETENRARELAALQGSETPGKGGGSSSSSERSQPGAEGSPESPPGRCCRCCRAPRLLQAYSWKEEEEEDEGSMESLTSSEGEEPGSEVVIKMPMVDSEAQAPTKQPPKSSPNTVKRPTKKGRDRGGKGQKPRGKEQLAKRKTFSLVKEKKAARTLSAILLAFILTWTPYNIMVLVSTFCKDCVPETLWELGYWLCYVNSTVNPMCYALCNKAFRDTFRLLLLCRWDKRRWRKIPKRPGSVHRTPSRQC
# Method in brief: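 Rat M1-CHO cells, 2000/well, overnight → Fluo-4 no-wash dye with probenecid, 1 h 37C → compound 10 min, room temp → basal read 6 s → carbachol EC80 (100 nM) → 4 min kinetic read; peak/basal.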
# [10] = target: Muscarinic acetylcholine receptor M1 (Rattus norvegicus) (UniProt P08482); assay: qHTS Assay for Antagonists of Acetylcholine Muscarinic M1 Receptor: Measurement of IP-One Response (AID 944; active means well fitted curve in the direction sought with a large enough effect; an effect the other way counts as inactive or inconclusive; further: nearly all actives have a fitted effect of over 75% in size)
# Method in brief: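 M1-CHO (rat), 2000 cells/well, overnight recovery; cpd 10 min; carbachol EC80 (200 nM), 30 min, HEPES buffer + 50 mM LiCl pH 7.4; IP-One HTRF, Ex 337, Em 620/665 nm.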
# [11] = target: Pyruvate kinase (Leishmania mexicana) (UniProt Q27686); assay: qHTS Validation Assay for Inhibitors of Leishmania Mexicana Pyruvate Kinase (AID 945; active means well fitted curve in the direction sought with a large enough effect; an effect the other way counts as inactive or inconclusive;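 further: 0% = DMSO only neutral control wells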)
# Sequence of Pyruvate kinase (Leishmania mexicana) (Q27686 2-499 E452W): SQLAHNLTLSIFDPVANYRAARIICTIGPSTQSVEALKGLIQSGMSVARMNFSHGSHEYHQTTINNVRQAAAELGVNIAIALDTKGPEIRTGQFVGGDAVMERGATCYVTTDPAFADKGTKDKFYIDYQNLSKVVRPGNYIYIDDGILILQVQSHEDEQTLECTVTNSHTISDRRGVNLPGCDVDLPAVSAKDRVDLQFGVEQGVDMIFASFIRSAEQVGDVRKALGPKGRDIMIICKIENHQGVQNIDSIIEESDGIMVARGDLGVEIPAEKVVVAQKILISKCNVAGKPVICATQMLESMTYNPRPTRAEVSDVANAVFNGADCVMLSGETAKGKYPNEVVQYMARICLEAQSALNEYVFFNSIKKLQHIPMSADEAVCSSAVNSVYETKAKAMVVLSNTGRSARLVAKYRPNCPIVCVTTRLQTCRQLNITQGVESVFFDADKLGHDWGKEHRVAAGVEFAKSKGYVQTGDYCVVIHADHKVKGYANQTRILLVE
# Method in brief: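 Compounds are tested as eight-point concentration series. Reactions contain 0.2 nM LmPYK E451W, 0.5 mM PEP, 0.1 mM ADP, 7 mM MgCl2 and 50 mM KCl at pH 7.2, run 1 h at room temperature, then read by PKLight luminescence.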
# [12] = target: Pyruvate kinase PKM (Homo sapiens) (UniProt P14618); assay: qHTS Assay for Activators of Human Muscle Pyruvate Kinase (AID 954; active means well fitted curve in the direction sought with a large enough effect, not every such curve was filed as active;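 further: 0% = uninhibited enzyme and -100% = no enzyme or full thiadiazolimine inhibition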)
# Sequence of Pyruvate kinase PKM (Homo sapiens) (P14618 whole entry, looked up): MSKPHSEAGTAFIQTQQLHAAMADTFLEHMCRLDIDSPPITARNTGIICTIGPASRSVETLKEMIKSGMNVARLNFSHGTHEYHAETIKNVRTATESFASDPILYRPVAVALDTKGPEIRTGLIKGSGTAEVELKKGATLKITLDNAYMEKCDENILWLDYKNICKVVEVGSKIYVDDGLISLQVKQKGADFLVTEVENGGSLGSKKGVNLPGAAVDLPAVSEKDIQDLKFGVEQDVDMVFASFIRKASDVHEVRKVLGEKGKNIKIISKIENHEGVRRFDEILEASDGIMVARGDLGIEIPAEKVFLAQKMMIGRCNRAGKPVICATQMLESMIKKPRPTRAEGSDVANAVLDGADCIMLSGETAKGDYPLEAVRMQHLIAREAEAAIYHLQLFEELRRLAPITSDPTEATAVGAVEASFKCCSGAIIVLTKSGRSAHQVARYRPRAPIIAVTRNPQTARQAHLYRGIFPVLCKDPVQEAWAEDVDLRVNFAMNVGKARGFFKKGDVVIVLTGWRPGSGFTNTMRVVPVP
# Method in brief: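 Human PKM2 activity is measured as ATP generation, detected by luciferase-coupled luminescence. The enzyme (0.1 nM) acts on 0.5 mM PEP and 0.1 mM ADP for 1 h at ambient temperature; data are normalized to uninhibited and full-inhibition wells.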
# [13] = target: Alpha-galactosidase A (Homo sapiens) (UniProt P06280); assay: Counterscreen for Glucocerebrosidase Inhibitors: qHTS Assay for Human alpha-Galactosidase at pH 4.5 (AID 992; active means well fitted curve in the direction sought with a large enough effect; an effect the other way counts as inactive or inconclusive; further: 0% is about no effect)
# Sequence of Alpha-galactosidase A (Homo sapiens) (P06280 whole entry, looked up): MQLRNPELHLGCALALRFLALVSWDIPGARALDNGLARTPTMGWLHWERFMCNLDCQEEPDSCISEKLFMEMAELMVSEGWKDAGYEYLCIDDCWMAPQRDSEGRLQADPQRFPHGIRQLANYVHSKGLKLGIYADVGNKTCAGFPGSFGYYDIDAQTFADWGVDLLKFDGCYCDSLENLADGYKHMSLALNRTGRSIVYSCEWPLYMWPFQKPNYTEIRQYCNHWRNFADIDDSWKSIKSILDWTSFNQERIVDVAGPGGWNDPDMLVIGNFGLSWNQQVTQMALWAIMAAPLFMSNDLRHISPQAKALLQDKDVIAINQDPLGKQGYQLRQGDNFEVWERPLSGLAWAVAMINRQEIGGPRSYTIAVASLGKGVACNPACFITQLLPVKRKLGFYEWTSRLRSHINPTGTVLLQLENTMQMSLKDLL
# Method in brief: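 Quantitative HTS: compounds tested from 0.7 nM up to 77 uM against 2 nM enzyme with 80 uM 4-MU alpha-D-galactopyranoside. The 20 min room-temperature reaction is stopped with 1M NaOH/1M glycine, pH 10.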
# [14] = qHTS Assay for Identification of Small Molecule Agonists for Hypoxia Response Element Signaling Pathway (AID 914; active means well fitted activation curve with a large enough effect in the signal ratio, with a control signal flat, not every such curve was filed as active; the % refers to the signal ratio; further: potency means the concentration at half of the fitted maximal effect; on activation: % of control where 0% means no effect); conditions: ME-180 (cervical carcinoma) HRE-bla reporter, beta-lactamase ratio, CoCl2, 17 h; activation: active compounds read high
# Method in brief: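 A beta-lactamase reporter under hypoxia response element control in ME-180 cells served as the system. Compound titrations plus EC50 CoCl2 ran 17 h at 37 degrees Celsius; AC50 values were fitted from %Activity.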
smiles,measurement,setting,value
CCOc1cc2nc(-c3ccc(OC)c(OC)c3)nc(N3CCOCC3)c2cc1OC,"activity change, negative = inhibition",[1],-10.2%
same,"activity, negative = inhibition",[2],-21.5%
same,Potency,[3],> 20.6 µM
Cc1nc2sc3c(NCc4ccco4)ncnc3c2c2c1COC(C)(C)C2,"activity change, negative = inhibition",[1],-8.41%
same,"activity, negative = inhibition",[2],-18.1%
same,Potency,[3],> 20.6 µM
Cc1ccc(C(=O)CSC2=C(C#N)C(c3ccco3)C3=C(CCCC3=O)N2)cc1 (stereo not drawn),"activity change, negative = inhibition",[1],-8.28%
same,"activity, negative = inhibition",[2],-22.5%
same,Potency,[3],> 20.6 µM
CCOC(=O)C1CCN(c2nc3ccccc3nc2C(C#N)C(=O)OC(C)C)CC1 (stereo not drawn),"activity change, negative = inhibition",[1],8.02%
same,"activity, negative = inhibition",[2],-8.74%
same,Potency,[3],> 20.6 µM
c1ccc(N2CCN(c3nc(-c4ccccn4)nc4ccccc34)CC2)cc1,"activity change, negative = inhibition",[1],0.815%
same,"activity, negative = inhibition",[2],-14.9%
same,Potency,[3],> 20.6 µM
CCCCC(=O)c1c(C)cc(C)[nH]c1=O,"activity change, negative = inhibition",[1],4.24%
same,"activity, negative = inhibition",[2],1.99%
same,Potency,[3],> 20.6 µM
COC(=O)c1ccn(C(=O)c2ccc(Cl)cc2)n1,"activity change, negative = inhibition",[1],-8.81%
same,"activity, negative = inhibition",[2],-10.2%
same,Potency,[3],> 20.6 µM
COC(=O)[C@@H](NC(=O)c1cc(-c2ccccc2)nc2ccccc12)c1ccccc1,"activity change, negative = inhibition",[1],-7.43% [at 38 µM]
same,"activity, negative = inhibition",[2],1.95% [at 38 µM]
same,Potency,[3],> 46 µM
same,Potency,[4],> 46 µM
same,Potency,[5],inactive
CC(C)Cc1nc(N2CCN(C(=O)C(C)C)CC2)c(C#N)c2c1CCC2,"activity change, negative = inhibition",[1],-19.4%
same,"activity, negative = inhibition",[2],7.39%
same,Potency,[3],> 20.6 µM
CC1(C(=O)O)CCC(C(=O)NC2CCCCCC2)C1(C)C (stereo not drawn),"activity change, negative = inhibition",[1],-7.92%
same,"activity, negative = inhibition",[2],10.5%
same,Potency,[3],> 20.6 µM
CCC1(C)Cc2c(C#N)c(N)sc(=S)c2CO1 (stereo not drawn),"activity change, negative = inhibition",[1],-12.1%
same,"activity, negative = inhibition",[2],-10.3%
same,Potency,[3],> 20.6 µM
CCOC(=O)C1=C(C)N=C2SC(C)C(=O)N2C1c1ccc(C(=O)OC)cc1 (stereo not drawn),"activity change, negative = inhibition",[1],-15.8%
same,"activity, negative = inhibition",[2],-8.28%
same,Potency,[3],> 20.6 µM
CCCc1cc(-n2ccnc2C)n2c(nc3ccccc32)c1C#N,"activity change, negative = inhibition",[1],6.63%
same,"activity, negative = inhibition",[2],-3.66%
same,Potency,[3],> 20.6 µM
FC(F)(F)c1cc(CO[C@@H]2CCCN[C@H]2c2ccccc2)cc(C(F)(F)F)c1,"activity change, negative = inhibition",[1],16.5% [at 38 µM]
same,"activity, negative = inhibition",[2],-14.5% [at 38 µM]
same,Potency,[3],> 46 µM
same,Potency,[4],> 46 µM
same,Potency,[5],inactive
same,outcome,[6],inactive
same,Potency,[7],inactive
same,Potency,[8],10 µM (active)
same,Potency,[9],inactive
same,Potency,[10],inactive
same,Potency,[11],inactive
same,outcome,[12],inactive
same,outcome,[13],inactive
Cc1ccc(OCC(O)CNS(=O)(=O)c2ccccc2C(=O)O)cc1 (stereo not drawn),"activity change, negative = inhibition",[1],6.08%
same,"activity, negative = inhibition",[2],4%
same,Potency,[3],> 20.6 µM
Cc1cccc(N2CN=c3s/c(=C\c4ccncc4)c(=O)n3C2)c1,"activity change, negative = inhibition",[1],-17.2%
same,"activity, negative = inhibition",[2],-0.937%
same,Potency,[3],> 20.6 µM
CCNCc1cc2cc(C)ccc2[nH]c1=O,"activity change, negative = inhibition",[1],-15.2%
same,"activity, negative = inhibition",[2],2.05%
same,Potency,[3],> 20.6 µM
CCC1(C)Cc2ccccc2-c2nc(NCCO)n(-c3ccccc3)c(=O)c21 (stereo not drawn),"activity change, negative = inhibition",[1],6.29%
same,"activity, negative = inhibition",[2],-2.14%
same,Potency,[3],> 20.6 µM
COc1ccc(CC(=O)Nc2cccc(-c3nnc(-c4ccco4)o3)c2)cc1,"activity change, negative = inhibition",[1],29.9%
same,"activity, negative = inhibition",[2],-27.7%
same,Potency,[3],> 20.6 µM
COc1cccc(-c2nnc3sc(-c4ccc(C)cc4)nn23)c1,"activity change, negative = inhibition",[1],-10.2%
same,"activity, negative = inhibition",[2],1.68%
same,Potency,[3],> 20.6 µM
CCCCNc1c(CN)cnc2cc(Cl)ccc12,"activity, negative = inhibition",[2],-10.8% [at 7.69 µM]
O=C(COc1ccc(-c2nnc(N3CCCCC3)c3ccccc23)cc1)N1CCCCC1,"activity change, negative = inhibition",[1],-4.72%
same,Potency,[3],> 20.6 µM
NCCN1C(=O)c2ccccc2[C@@]1(O)c1ccc(Cl)cc1,"activity, negative = inhibition",[2],2.46% [at 7.69 µM]
O=C(c1ccccc1)C(CCC(CN1CCOCC1)C(=O)c1ccccc1)CN1CCOCC1 (stereo not drawn),"activity, negative = inhibition",[2],-25.4%
CCOc1ccc(C2=Nn3c(nnc3-c3ccccc3OC)SC2)cc1,"activity, negative = inhibition",[2],-10.6%
same,Potency,[3],> 20.6 µM
CCOC(=O)C1/C(=N\O)CC(C)(O)C(C(=O)OCC)C1c1ccc(OC)c(OC)c1 (stereo not drawn),"activity change, negative = inhibition",[1],-0.404%
same,"activity, negative = inhibition",[2],0.164%
same,Potency,[14],0.794 µM (active)
CCOC(=O)c1cc2c(=O)n3cccc(C)c3nc2n(C)c1=N,"activity change, negative = inhibition",[1],-13%
same,Potency,[3],> 20.6 µM
C#CCSC1=C(C#N)C(c2cccs2)C(C(=O)OCC)=C(C)N1 (stereo not drawn),"activity change, negative = inhibition",[1],-26.3%
same,Potency,[3],> 20.6 µM
C=CCn1c(N)c(C(=O)Nc2ccccc2)c2nc3ccccc3nc21,"activity change, negative = inhibition",[1],-5.29%
same,Potency,[3],> 20.6 µM
same,Potency,[14],5.01 µM (active)
CN(C)c1ccc(NC(=O)c2sc(SCC(=O)Nc3nccs3)nc2N)cc1,"activity change, negative = inhibition",[1],2.32%
same,Potency,[3],> 20.6 µM
CCOC(=O)CSc1nc(N)c(C(=O)Nc2ccc(N(C)C)cc2)s1,"activity change, negative = inhibition",[1],0.0938%
same,Potency,[3],> 20.6 µM
CN(CCCCCNC(=O)/C=N/O)Cc1ccccc1,"activity, negative = inhibition",[2],9.45%
same,Potency,[3],> 20.6 µM
CCOC(=O)c1c(-c2cccs2)csc1NC(=O)c1ccncc1,"activity change, negative = inhibition",[1],27.6%
same,"activity, negative = inhibition",[2],1.61%
same,Potency,[3],> 20.6 µM
same,Potency,[14],6.31 µM (active)
COCCCNc1nc2c(c(=O)[nH]c(=O)n2C)n1CC(O)COc1ccccc1 (stereo not drawn),"activity change, negative = inhibition",[1],16.9%
same,"activity, negative = inhibition",[2],-9.93%
same,Potency,[3],> 20.6 µM
same,activation,[14],-6.56%
N#Cc1nc(COc2ccc(Br)cc2)oc1N1CCCC1,"activity, negative = inhibition",[2],3.52%
same,Potency,[3],> 20.6 µM
OC1(C2(O)CC(c3ccccc3)ON2)CCCCC1 (stereo not drawn),"activity change, negative = inhibition",[1],-7.93%
same,"activity, negative = inhibition",[2],-6.74%
same,Potency,[3],> 20.6 µM
same,activation,[14],-4.48%
CN(Cc1ccccc1)c1ncnc2ccc(Br)cc12,"activity change, negative = inhibition",[1],-9.63%
same,Potency,[3],> 20.6 µM
COc1cc(C2C(C#N)=C(N)Oc3cc(N)ccc32)cc(OC)c1OC (stereo not drawn),"activity, negative = inhibition",[2],-20.2%
same,Potency,[3],> 20.6 µM
